Assay results from the supplement of paper PMC4466140.

What was measured:
Experiment in all cases: SPOT peptide array binding signal intensity (averaged, normalized) (arbitrary units (background-subtracted, floor 0; scale differs between SH3 domains)); higher = stronger binding of the SH3 domain to the peptide
AgAbp1 = biological target: AgAbp1
How it was run: (§1)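 E. coli BL21(DE3) was used to express GST-fused SH3 domains from four yeast species, which were then purified on glutathione Sepharose. These were incubated at 10 μg/ml in TBS-based blocking buffer overnight at 4°C on cellulose membranes carrying synthetic 15-mer peptides, in which cysteines were replaced by serines. Binding signal is the replicate average of normalized, background-subtracted spot intensity, in arbitrary units that differ between domains.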

AgBbc1 = biological target: AgBbc1
How it was run: as §1

AgBem1-D1 = biological target: AgBem1-D1
How it was run: as §1

AgBzz1-D1 = biological target: AgBzz1-D1
How it was run: as §1

AgBzz1-D2 = biological target: AgBzz1-D2
How it was run: as §1

AgCyk3 = biological target: AgCyk3
How it was run: as §1

AgFus1 = biological target: AgFus1
How it was run: as §1

AgHof1 = biological target: AgHof1
How it was run: as §1

AgHse1 = biological target: AgHse1
How it was run: as §1

AgLsb1 = biological target: AgLsb1
How it was run: as §1

AgLsb4 = biological target: AgLsb4
How it was run: as §1

AgMyo5 = biological target: AgMyo5
How it was run: as §1

AgNbp2 = biological target: AgNbp2
How it was run: as §1

AgRvs167 = biological target: AgRvs167
How it was run: as §1

AgSho1 = biological target: AgSho1
How it was run: as §1

AgSla1-D1-D2 = biological target: AgSla1-D1-D2
How it was run: as §1

AgSla1-D3 = biological target: AgSla1-D3
How it was run: as §1

CaAbp1-D1 = biological target: CaAbp1-D1
How it was run: as §1

CaAbp1-D2 = biological target: CaAbp1-D2
How it was run: as §1

CaBbc1 = biological target: CaBbc1
How it was run: as §1

CaBem1-D1 = biological target: CaBem1-D1
How it was run: as §1

CaBzz1-D1 = biological target: CaBzz1-D1
How it was run: as §1

CaBzz1-D2 = biological target: CaBzz1-D2
How it was run: as §1

CaCyk3 = biological target: CaCyk3
How it was run: as §1

CaFus1 = biological target: CaFus1
How it was run: as §1

CaHof1 = biological target: CaHof1
How it was run: as §1

CaHse1 = biological target: CaHse1
How it was run: as §1

CaLsb1 = biological target: CaLsb1
How it was run: as §1

CaLsb4 = biological target: CaLsb4
How it was run: as §1

CaMyo5 = biological target: CaMyo5
How it was run: as §1

CaNbp2 = biological target: CaNbp2
How it was run: as §1

CaRvs167 = biological target: CaRvs167
How it was run: as §1

CaRvs167-3 = biological target: CaRvs167-3
How it was run: as §1

CaSho1 = biological target: CaSho1
How it was run: as §1

CaSla1-D1-D2 = biological target: CaSla1-D1-D2
How it was run: as §1

CaSla1-D3 = biological target: CaSla1-D3
How it was run: as §1

ScAbp1 = biological target: ScAbp1
How it was run: as §1

ScBbc1 = biological target: ScBbc1
How it was run: as §1

ScBem1-D1 = biological target: ScBem1-D1
How it was run: as §1

ScBzz1-D1 = biological target: ScBzz1-D1
How it was run: as §1

ScBzz1-D2 = biological target: ScBzz1-D2
How it was run: as §1

ScCyk3 = biological target: ScCyk3
How it was run: as §1

ScFus1 = biological target: ScFus1
How it was run: as §1

ScHof1 = biological target: ScHof1
How it was run: as §1

ScHse1 = biological target: ScHse1
How it was run: as §1

ScLsb1 = biological target: ScLsb1
How it was run: as §1

ScLsb2 = biological target: ScLsb2
How it was run: as §1

ScLsb3 = biological target: ScLsb3
How it was run: as §1

ScLsb4 = biological target: ScLsb4
How it was run: as §1

ScMyo3 = biological target: ScMyo3
How it was run: as §1

ScMyo5 = biological target: ScMyo5
How it was run: as §1

ScNbp2 = biological target: ScNbp2
How it was run: as §1

ScPex13 = biological target: ScPex13
How it was run: as §1

ScRvs167 = biological target: ScRvs167
How it was run: as §1

ScSho1 = biological target: ScSho1
How it was run: as §1

ScSla1-D1-D2 = biological target: ScSla1-D1-D2
How it was run: as §1

ScSla1-D3 = biological target: ScSla1-D3
How it was run: as §1

SpAbp1-D1 = biological target: SpAbp1-D1
How it was run: as §1

SpBbc1 = biological target: SpBbc1
How it was run: as §1

SpBzz1-D1 = biological target: SpBzz1-D1
How it was run: as §1

SpBzz1-D2 = biological target: SpBzz1-D2
How it was run: as §1

SpCyk3 = biological target: SpCyk3
How it was run: as §1

SpHof1 = biological target: SpHof1
How it was run: as §1

SpHof1-2 = biological target: SpHof1-2
How it was run: as §1

SpHof1-3 = biological target: SpHof1-3
How it was run: as §1

SpHse1 = biological target: SpHse1
How it was run: as §1

SpLsb1 = biological target: SpLsb1
How it was run: as §1

SpLsb4 = biological target: SpLsb4
How it was run: as §1

SpMyo1 = biological target: SpMyo1
How it was run: as §1

SpNbp2 = biological target: SpNbp2
How it was run: as §1

SpPex13 = biological target: SpPex13
How it was run: as §1

SpRvs167 = biological target: SpRvs167
How it was run: as §1

SpSla1-D1-D2 = biological target: SpSla1-D1-D2
How it was run: as §1

SpSla1-D3 = biological target: SpSla1-D3
How it was run: as §1

FYHRPAPKPPVTKKV
SPOT peptide array binding signal intensity (AgAbp1): 250
SPOT peptide array binding signal intensity (AgBbc1): 123
SPOT peptide array binding signal intensity (AgBem1-D1): 68
SPOT peptide array binding signal intensity (AgBzz1-D1): 89
SPOT peptide array binding signal intensity (AgBzz1-D2): 65
SPOT peptide array binding signal intensity (AgCyk3): 6
SPOT peptide array binding signal intensity (AgFus1): ≤ 0
SPOT peptide array binding signal intensity (AgHof1): 3
SPOT peptide array binding signal intensity (AgHse1): ≤ 0
SPOT peptide array binding signal intensity (AgLsb1): 138
SPOT peptide array binding signal intensity (AgLsb4): ≤ 0
SPOT peptide array binding signal intensity (AgMyo5): 38.8
SPOT peptide array binding signal intensity (AgNbp2): 1040
SPOT peptide array binding signal intensity (AgRvs167): 1.33
SPOT peptide array binding signal intensity (AgSho1): ≤ 0
SPOT peptide array binding signal intensity (AgSla1-D1-D2): ≤ 0
SPOT peptide array binding signal intensity (AgSla1-D3): 6.5
SPOT peptide array binding signal intensity (CaAbp1-D1): 281
SPOT peptide array binding signal intensity (CaAbp1-D2): 269
SPOT peptide array binding signal intensity (CaBbc1): 454
SPOT peptide array binding signal intensity (CaBem1-D1): 364
SPOT peptide array binding signal intensity (CaBzz1-D1): 2440
SPOT peptide array binding signal intensity (CaBzz1-D2): 529
SPOT peptide array binding signal intensity (CaCyk3): 10.5
SPOT peptide array binding signal intensity (CaFus1): ≤ 0
SPOT peptide array binding signal intensity (CaHof1): ≤ 0
SPOT peptide array binding signal intensity (CaHse1): ≤ 0
SPOT peptide array binding signal intensity (CaLsb1): 3
SPOT peptide array binding signal intensity (CaLsb4): ≤ 0
SPOT peptide array binding signal intensity (CaMyo5): 8
SPOT peptide array binding signal intensity (CaNbp2): 843
SPOT peptide array binding signal intensity (CaRvs167): 3
SPOT peptide array binding signal intensity (CaRvs167-3): ≤ 0
SPOT peptide array binding signal intensity (CaSho1): ≤ 0
SPOT peptide array binding signal intensity (CaSla1-D1-D2): 105
SPOT peptide array binding signal intensity (CaSla1-D3): 45.2
SPOT peptide array binding signal intensity (ScAbp1): 87.5
SPOT peptide array binding signal intensity (ScBbc1): 330
SPOT peptide array binding signal intensity (ScBem1-D1): 4
SPOT peptide array binding signal intensity (ScBzz1-D1): 678
SPOT peptide array binding signal intensity (ScBzz1-D2): 39
SPOT peptide array binding signal intensity (ScCyk3): ≤ 0
SPOT peptide array binding signal intensity (ScFus1): ≤ 0
SPOT peptide array binding signal intensity (ScHof1): ≤ 0
SPOT peptide array binding signal intensity (ScHse1): ≤ 0
SPOT peptide array binding signal intensity (ScLsb1): 32.5
SPOT peptide array binding signal intensity (ScLsb2): 106
SPOT peptide array binding signal intensity (ScLsb3): 53
SPOT peptide array binding signal intensity (ScLsb4): 3
SPOT peptide array binding signal intensity (ScMyo3): 284
SPOT peptide array binding signal intensity (ScMyo5): 459
SPOT peptide array binding signal intensity (ScNbp2): 1680
SPOT peptide array binding signal intensity (ScPex13): 530
SPOT peptide array binding signal intensity (ScRvs167): 12.8
SPOT peptide array binding signal intensity (ScSho1): 12
SPOT peptide array binding signal intensity (ScSla1-D1-D2): 238
SPOT peptide array binding signal intensity (ScSla1-D3): 475
SPOT peptide array binding signal intensity (SpAbp1-D1): 50.5
SPOT peptide array binding signal intensity (SpBbc1): 19.2
SPOT peptide array binding signal intensity (SpBzz1-D1): 647
SPOT peptide array binding signal intensity (SpBzz1-D2): 2.5
SPOT peptide array binding signal intensity (SpCyk3): 2
SPOT peptide array binding signal intensity (SpHof1): 12.5
SPOT peptide array binding signal intensity (SpHof1-2): ≤ 0
SPOT peptide array binding signal intensity (SpHof1-3): ≤ 0
SPOT peptide array binding signal intensity (SpHse1): ≤ 0
SPOT peptide array binding signal intensity (SpLsb1): 8
SPOT peptide array binding signal intensity (SpLsb4): 54
SPOT peptide array binding signal intensity (SpMyo1): 132
SPOT peptide array binding signal intensity (SpNbp2): 9
SPOT peptide array binding signal intensity (SpPex13): 6
SPOT peptide array binding signal intensity (SpRvs167): 9.33
SPOT peptide array binding signal intensity (SpSla1-D1-D2): ≤ 0
SPOT peptide array binding signal intensity (SpSla1-D3): ≤ 0
